Experimental data published in PubChem BioAssay (EPA / NIEHS).
Results filed as inconclusive are left out. Calls of active or inactive are those of the source. Rule for the calls, unless noted: active = hit-call score of the fitted dose curve at least 0.9, where 1 is the maximum; inactive = score below 0.9.

Assays:
[1] = ATG_CRE_CIS: Attagene CIS-FACTORIAL HepG2 Assay for human cAMP Responsive Element (CRE) binding protein 3 (AID 2282926); settings: HepG2 CRE cis-reporter, Attagene multiplexed mRNA; actives raise or lower the signal
Procedure, shortened: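 Capillary electrophoresis of 6-FAM-labelled, HpaI-digested PCR products quantified reporter transcripts. These came from HepG2 transiently transfected with cis-element reporters and exposed to test chemicals for 24 hours, with DMSO defining baseline activity.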

[2] = molecular target: Hepatocyte nuclear factor 3-beta (Homo sapiens) (UniProt Q9Y261); assay: ATG_FoxA2_CIS: Attagene CIS-FACTORIAL HepG2 Assay for human Forkhead box A2 (FOXA2) (AID 2282942); settings: HepG2 cis-reporter transcription factor activity, 24 h; actives raise or lower the signal
Procedure, shortened: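 Endogenous transcription factor activity was read in HepG2 cells carrying transiently transfected cis-promoter reporter units. After 24 h dosing, reporter mRNA was quantified by RT-PCR and capillary electrophoresis, and values fitted bidirectionally versus DMSO.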

[3] = molecular target: Hypoxia-inducible factor 1-alpha (Homo sapiens) (UniProt Q16665); assay: ATG_HIF1a_CIS: Attagene CIS-FACTORIAL HepG2 Assay for human Hypoxia Inducible Factor 1 (HIF1A) (AID 2282951); settings: HepG2 Attagene cis-factorial HIF1a reporter transcription; actives raise or lower the signal
Procedure, shortened: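 Measures endogenous transcription-factor activity through cis-regulated reporter mRNA in HepG2. Cells dosed 24 h; transcripts quantified by RT-PCR with 6-FAM-labelled products separated by capillary electrophoresis; DMSO serves as negative control.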

[4] = molecular target: Hepatocyte nuclear factor 6 (Homo sapiens) (UniProt Q9UBC0); assay: ATG_HNF6_CIS: Attagene CIS-FACTORIAL HepG2 Assay for human Hepatocyte Nuclear Factor 6 (HNF6) (AID 2282952); settings: HepG2 Attagene cis-factorial HNF6 reporter transcription; actives raise or lower the signal
Procedure, shortened: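 Activity values derive from bidirectional fitting against DMSO of reporter mRNA levels, measured by capillary electrophoresis of labelled RT-PCR products from HepG2 cells exposed 24 h.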

[5] = molecular target: Heat shock factor protein 1 (Homo sapiens) (UniProt Q00613); assay: ATG_HSE_CIS: Attagene CIS-FACTORIAL HepG2 Assay for human Heat Shock Transcription Factor 1 (HSE) (AID 2282953); settings: HepG2 HSE cis-reporter, Attagene RNA transcription; actives raise or lower the signal
Procedure, shortened: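 Read-out: fluorescence of reporter-specific RT-PCR fragments separated by capillary electrophoresis. HepG2 carrying transfected cis-element reporter units; 24 h dosing; activity fitted in both directions relative to DMSO baseline.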

[6] = ATG_RORE_CIS: Attagene CIS-FACTORIAL HepG2 Assay for human RAR-related Orphan Receptor Element (RORE) (AID 2282959); settings: HepG2 Attagene cis-factorial RORE reporter, mRNA; actives raise or lower the signal
Procedure, shortened: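 Cells were HepG2 carrying transfected cis-regulated reporter constructs, dosed for 24 hours. Total RNA was reverse-transcribed and reporter cDNA amplified, fluorescently labeled and sized by capillary electrophoresis. Activity was fitted bidirectionally relative to DMSO.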

[7] = ATG_TAL_CIS: Attagene CIS-FACTORIAL HepG2 Assay for human TAL Basal Promoter (AID 2282966); settings: HepG2 Attagene cis-factorial TAL promoter reporter; actives raise or lower the signal;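 note: background control endpoint measuring basal TAL promoter reporter mRNA not a specific factor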
Procedure, shortened: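 Transiently transfected HepG2 (cis-regulated reporter units), 24 h treatment, mRNA read by fluorescent CE after RT-PCR; bidirectional fit, DMSO baseline.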

[8] = ATG_TGFb_CIS: Attagene CIS-FACTORIAL HepG2 Assay for human Transforming Growth Factor (TGF) (AID 2282967); settings: HepG2 Attagene CIS TGFb reporter, mRNA transcription; actives raise or lower the signal
Procedure, shortened: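 Readout: fluorescently labeled reporter cDNA fragments resolved by capillary electrophoresis after RT-PCR. Transfected HepG2 cells dosed for 24 h; endogenous TF activity at TGFB1-linked cis element; gain or loss fitted relative to DMSO.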

[9] = molecular target: X-box-binding protein 1 (Homo sapiens) (UniProt P17861); assay: ATG_Xbp1_CIS: Attagene CIS-FACTORIAL HepG2 Assay for human X-box Binding Protein 1 (XBP1) (AID 2282972); settings: HepG2 XBP1 cis-element reporter, Attagene multiplex; actives raise or lower the signal
Procedure, shortened: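 Human hepatoma HepG2, cis-element reporter system, 24 h treatment; mRNA quantified by RT-PCR/CE fluorescence; fit relative to DMSO.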

[10] = ATG_M_32_TRANS: Attagene TRANS-FACTORIAL HepG2 Assay for M32 Transcription Factor (Internal Marker) (AID 2282984; active = hit-call score of the fitted dose curve at least 0.9, where 1 is the maximum;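 note: transcript level of a background control reporter unit measured by RT-PCR and capillary electrophoresis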); settings: HepG2 Attagene TRANS M32 internal marker reporter
Procedure, shortened: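 After 24 h dosing of transfected HepG2 cells, total RNA was reverse-transcribed, reporter sequences PCR-amplified, 6-FAM labelled by primer extension and HpaI-digested before capillary electrophoresis. Signal increase over DMSO was fitted.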

[11] = molecular target: Transcriptional activator Myb (Homo sapiens) (UniProt P10242); assay: ATG_Myb_CIS: Attagene CIS-FACTORIAL HepG2 Assay for human Myeloblastosis (Myb) Proto-Oncogene Transcription Factor (AID 2282986); settings: HepG2 Attagene CIS-FACTORIAL Myb reporter transcription; actives raise or lower the signal
Procedure, shortened: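 Steps: transfect HepG2 with cis-regulated reporter units; dose with chemical for 24 h; isolate RNA, reverse-transcribe, PCR-amplify and FAM-label reporter sequences; digest with HpaI; resolve by capillary electrophoresis. Activity fitted in both directions relative to DMSO.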

[12] = molecular target: Nuclear respiratory factor 1 (Homo sapiens) (UniProt Q16656); assay: ATG_NRF1_CIS: Attagene CIS-FACTORIAL HepG2 Assay for human Nuclear Respiratory Factor 1 (NRF1) Orphan Gene (AID 2282987); settings: HepG2 NRF1 cis-element reporter, Attagene multiplex; actives raise or lower the signal
Procedure, shortened: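 Fluorescence intensity of labelled reporter cDNA fragments, resolved by capillary electrophoresis, served as readout for NRF1 cis-element activity. Transiently transfected HepG2 cells were dosed for 24 hours; activity in either direction was fitted against DMSO negative control.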

[13] = ATG_NFI_CIS: Attagene CIS-FACTORIAL HepG2 Assay for human Nuclear Factor I (NFI) (AID 2282989); settings: HepG2 cis-regulatory reporter, NFI response element transcription; actives raise or lower the signal
Procedure, shortened: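 Read-out: reporter mRNA via RT-PCR plus capillary electrophoresis with fluorescence detection. Transiently transfected HepG2 (endogenous TF activity on cis promoters), 24 h compound exposure; gain or loss of signal fitted against DMSO.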

[14] = molecular target: Myc proto-oncogene protein (Homo sapiens) (UniProt P01106); assay: ATG_Myc_CIS: Attagene CIS-FACTORIAL HepG2 Assay for human Myelocytomatosis (Myc) Proto-Oncogene Transcription Factor (AID 2282990); settings: HepG2, Attagene cis-reporter transcription factor activity; actives raise or lower the signal
Procedure, shortened: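 HepG2 cells transiently transfected with multiple cis-promoter-driven reporter transcription units, so endogenous TF activity is read. After 24 h compound exposure, reporter mRNA was quantified by RT-PCR, 6-FAM labelling, HpaI digestion and capillary electrophoresis; bidirectional fit versus DMSO.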

[15] = ATG_NF_kB_CIS: Attagene CIS-FACTORIAL HepG2 Assay for human Nuclear Factor Kappa B (NF-kB) (AID 2282991); settings: HepG2 Attagene cis-factorial NF-kB reporter mRNA; actives raise or lower the signal
Procedure, shortened: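 Endogenous transcription factor activity in HepG2 was captured via cis-regulated reporter constructs; after 24 h dosing, reporter mRNA was reverse-transcribed, amplified, fluorescently labelled and sized by capillary electrophoresis, with activity fitted bidirectionally relative to DMSO.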

[16] = ATG_NRF2_ARE_CIS: Attagene CIS-FACTORIAL HepG2 Assay for human Nuclear Factor Erythroid 2 Related Factor 2 (NFR2) response to Antioxidant Response Elements (ARE) (AID 2282992); settings: HepG2 Attagene ARE/NRF2 reporter, transcription factor activity; actives raise or lower the signal
Procedure, shortened: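 Fluorescence intensity of reporter-specific cDNA fragments, separated by capillary electrophoresis, reflects mRNA induction in transfected HepG2 cells at 24 h. Activity is fitted bidirectionally, DMSO serving as baseline.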

[17] = molecular target: Cellular tumor antigen p53 (Homo sapiens) (UniProt P04637); assay: ATG_p53_CIS: Attagene CIS-FACTORIAL HepG2 Assay for human p53 Transcription Factor (AID 2282994); settings: HepG2 p53 cis-element reporter, Attagene mRNA; actives raise or lower the signal
Procedure, shortened: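 Transiently transfected HepG2 (multiple cis reporter transcription units); exposure 24 h; reporter RNA via RT-PCR, 6-FAM extension, 2 h HpaI digest at 37 C, CE detection; DMSO baseline.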

[18] = ATG_XTT_Cytotoxicity: Cytotoxicity Assessment in the Attagene TRANS-FACTORIAL HepG2 Assay (AID 2283584; active = hit-call score of the fitted dose curve at least 0.9, where 1 is the maximum)
Procedure, shortened: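 HepG2 human liver cells, transiently transfected with multiple GAL4-UAS reporter units, were dosed and read at 24 h by XTT as cell number. Loss of signal was fitted relative to DMSO negative control baseline.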

[19] = ATG_M_32_CIS: Attagene CIS-FACTORIAL HepG2 Assay for M32 Transcription Factor (Internal Marker) (AID 2282949); settings: HepG2 Attagene cis-factorial M32 reporter, mRNA; actives raise or lower the signal;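 note: background control marker of the multiplexed CIS panel rather than a real target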
Procedure, shortened: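 HepG2 transfectants (cis-regulated reporter transcription units) dosed 24 h. Reporter mRNA by RT-PCR plus CE, analysed as gain or loss relative to DMSO.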

Measured: AC50

Sequence of Hypoxia-inducible factor 1-alpha (Homo sapiens) (Q16665 whole entry, looked up): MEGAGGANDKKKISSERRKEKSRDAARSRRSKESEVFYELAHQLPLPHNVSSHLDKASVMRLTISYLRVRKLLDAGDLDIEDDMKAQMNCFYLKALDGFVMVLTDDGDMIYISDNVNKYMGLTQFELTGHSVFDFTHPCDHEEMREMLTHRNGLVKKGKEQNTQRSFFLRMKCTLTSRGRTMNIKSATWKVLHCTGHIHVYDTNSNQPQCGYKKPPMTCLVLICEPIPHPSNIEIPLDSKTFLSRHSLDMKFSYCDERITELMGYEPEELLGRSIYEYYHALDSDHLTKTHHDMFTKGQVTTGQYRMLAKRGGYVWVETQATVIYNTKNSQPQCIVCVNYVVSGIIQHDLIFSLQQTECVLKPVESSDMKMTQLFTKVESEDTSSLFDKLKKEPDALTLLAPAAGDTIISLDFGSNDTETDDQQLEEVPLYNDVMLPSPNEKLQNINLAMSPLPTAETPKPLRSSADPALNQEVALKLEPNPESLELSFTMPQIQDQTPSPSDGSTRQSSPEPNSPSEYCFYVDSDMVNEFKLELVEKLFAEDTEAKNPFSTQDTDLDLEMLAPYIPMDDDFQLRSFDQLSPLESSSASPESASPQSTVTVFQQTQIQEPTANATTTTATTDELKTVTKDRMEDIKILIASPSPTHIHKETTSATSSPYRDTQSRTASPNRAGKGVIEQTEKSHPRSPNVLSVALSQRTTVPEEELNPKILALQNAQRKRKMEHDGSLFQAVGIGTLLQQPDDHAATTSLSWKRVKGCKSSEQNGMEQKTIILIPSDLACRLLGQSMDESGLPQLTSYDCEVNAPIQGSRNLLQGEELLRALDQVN
Sequence of Cellular tumor antigen p53 (Homo sapiens) (P04637 whole entry, looked up): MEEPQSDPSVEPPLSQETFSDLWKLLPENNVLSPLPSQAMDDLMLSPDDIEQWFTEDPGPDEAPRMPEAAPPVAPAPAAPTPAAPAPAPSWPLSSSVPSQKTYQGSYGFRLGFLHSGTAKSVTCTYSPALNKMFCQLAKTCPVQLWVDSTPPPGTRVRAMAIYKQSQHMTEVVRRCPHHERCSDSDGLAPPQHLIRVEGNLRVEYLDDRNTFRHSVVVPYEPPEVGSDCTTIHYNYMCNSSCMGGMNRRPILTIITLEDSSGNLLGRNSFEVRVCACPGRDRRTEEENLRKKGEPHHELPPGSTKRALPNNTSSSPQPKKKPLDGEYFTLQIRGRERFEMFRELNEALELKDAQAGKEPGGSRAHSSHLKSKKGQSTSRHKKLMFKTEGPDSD
Sequence of Hepatocyte nuclear factor 6 (Homo sapiens) (Q9UBC0 whole entry, looked up): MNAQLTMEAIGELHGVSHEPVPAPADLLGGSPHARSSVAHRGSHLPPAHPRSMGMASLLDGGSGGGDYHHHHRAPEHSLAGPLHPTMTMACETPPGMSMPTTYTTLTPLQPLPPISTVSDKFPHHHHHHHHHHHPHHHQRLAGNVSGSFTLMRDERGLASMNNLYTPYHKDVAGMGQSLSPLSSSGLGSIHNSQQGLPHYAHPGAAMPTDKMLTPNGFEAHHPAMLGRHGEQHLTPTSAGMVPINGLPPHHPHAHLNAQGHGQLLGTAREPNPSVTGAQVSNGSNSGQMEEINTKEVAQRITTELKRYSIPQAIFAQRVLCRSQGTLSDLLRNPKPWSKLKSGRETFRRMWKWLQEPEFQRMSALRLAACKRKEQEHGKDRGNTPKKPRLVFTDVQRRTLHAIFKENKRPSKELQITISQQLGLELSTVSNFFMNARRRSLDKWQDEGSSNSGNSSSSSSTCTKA
Sequence of Transcriptional activator Myb (Homo sapiens) (P10242 whole entry, looked up): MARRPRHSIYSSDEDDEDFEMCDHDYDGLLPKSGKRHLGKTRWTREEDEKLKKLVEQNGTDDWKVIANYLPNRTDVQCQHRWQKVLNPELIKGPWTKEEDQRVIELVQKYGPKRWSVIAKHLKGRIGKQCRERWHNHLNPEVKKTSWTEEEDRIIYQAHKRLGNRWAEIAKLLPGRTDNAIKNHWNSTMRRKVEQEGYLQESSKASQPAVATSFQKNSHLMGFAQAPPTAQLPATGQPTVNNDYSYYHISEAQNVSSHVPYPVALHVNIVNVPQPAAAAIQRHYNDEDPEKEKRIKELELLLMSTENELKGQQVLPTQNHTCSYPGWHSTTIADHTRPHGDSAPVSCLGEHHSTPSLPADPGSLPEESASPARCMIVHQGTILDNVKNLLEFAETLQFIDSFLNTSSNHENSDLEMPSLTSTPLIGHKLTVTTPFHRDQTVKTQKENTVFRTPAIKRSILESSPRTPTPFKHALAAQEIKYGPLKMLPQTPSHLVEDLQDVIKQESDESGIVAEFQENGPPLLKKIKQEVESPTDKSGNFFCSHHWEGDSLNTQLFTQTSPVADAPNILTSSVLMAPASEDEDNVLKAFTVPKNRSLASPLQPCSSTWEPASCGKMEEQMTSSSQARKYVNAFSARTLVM
Sequence of Heat shock factor protein 1 (Homo sapiens) (Q00613 whole entry, looked up, the tested form may be a part): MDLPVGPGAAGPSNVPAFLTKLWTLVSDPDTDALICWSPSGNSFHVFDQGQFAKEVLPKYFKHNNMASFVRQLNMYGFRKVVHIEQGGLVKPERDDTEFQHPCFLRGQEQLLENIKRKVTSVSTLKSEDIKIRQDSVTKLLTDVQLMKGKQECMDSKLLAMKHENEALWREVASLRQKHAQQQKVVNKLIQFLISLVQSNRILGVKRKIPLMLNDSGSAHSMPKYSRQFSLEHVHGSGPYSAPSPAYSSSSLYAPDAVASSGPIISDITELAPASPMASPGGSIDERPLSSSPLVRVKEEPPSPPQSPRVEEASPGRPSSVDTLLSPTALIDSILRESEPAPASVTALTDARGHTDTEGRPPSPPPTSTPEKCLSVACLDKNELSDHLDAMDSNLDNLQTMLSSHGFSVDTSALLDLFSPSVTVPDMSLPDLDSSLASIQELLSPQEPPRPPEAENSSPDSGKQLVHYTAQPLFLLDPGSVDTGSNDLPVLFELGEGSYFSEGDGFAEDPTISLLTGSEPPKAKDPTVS
Sequence of X-box-binding protein 1 (Homo sapiens) (P17861 whole entry, looked up): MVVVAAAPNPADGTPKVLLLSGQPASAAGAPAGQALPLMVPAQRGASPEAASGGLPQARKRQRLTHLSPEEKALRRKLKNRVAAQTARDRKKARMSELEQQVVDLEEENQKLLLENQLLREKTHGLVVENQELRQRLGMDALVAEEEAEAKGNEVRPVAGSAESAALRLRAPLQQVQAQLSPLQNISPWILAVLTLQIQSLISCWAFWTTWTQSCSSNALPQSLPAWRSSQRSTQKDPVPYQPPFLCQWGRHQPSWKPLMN
Sequence of Myc proto-oncogene protein (Homo sapiens) (P01106 whole entry, looked up): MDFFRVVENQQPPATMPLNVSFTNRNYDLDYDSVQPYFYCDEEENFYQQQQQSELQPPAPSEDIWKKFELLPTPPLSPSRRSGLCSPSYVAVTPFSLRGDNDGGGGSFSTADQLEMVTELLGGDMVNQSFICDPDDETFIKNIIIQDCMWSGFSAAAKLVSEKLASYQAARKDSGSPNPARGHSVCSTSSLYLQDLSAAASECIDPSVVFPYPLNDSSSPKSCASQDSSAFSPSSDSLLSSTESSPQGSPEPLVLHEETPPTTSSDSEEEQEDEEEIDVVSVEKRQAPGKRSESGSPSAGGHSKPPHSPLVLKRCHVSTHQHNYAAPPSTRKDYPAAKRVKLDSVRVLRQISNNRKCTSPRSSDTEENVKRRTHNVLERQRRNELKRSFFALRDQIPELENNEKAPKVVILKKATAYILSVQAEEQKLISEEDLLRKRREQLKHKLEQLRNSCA
Sequence of Nuclear respiratory factor 1 (Homo sapiens) (Q16656 whole entry, looked up, the tested form may be a part): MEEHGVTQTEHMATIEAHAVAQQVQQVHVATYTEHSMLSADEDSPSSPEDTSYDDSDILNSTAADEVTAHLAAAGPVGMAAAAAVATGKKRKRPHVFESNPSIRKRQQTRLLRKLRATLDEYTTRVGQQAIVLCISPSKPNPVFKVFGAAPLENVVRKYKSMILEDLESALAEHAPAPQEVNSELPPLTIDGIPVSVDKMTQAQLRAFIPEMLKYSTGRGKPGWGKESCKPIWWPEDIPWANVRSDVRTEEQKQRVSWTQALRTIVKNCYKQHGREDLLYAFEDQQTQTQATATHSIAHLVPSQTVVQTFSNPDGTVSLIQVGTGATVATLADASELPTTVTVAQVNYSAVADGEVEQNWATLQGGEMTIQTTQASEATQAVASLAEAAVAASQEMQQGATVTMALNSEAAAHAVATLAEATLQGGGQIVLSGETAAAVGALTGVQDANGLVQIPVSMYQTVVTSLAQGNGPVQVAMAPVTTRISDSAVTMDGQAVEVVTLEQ
Sequence of Hepatocyte nuclear factor 3-beta (Homo sapiens) (Q9Y261 whole entry, looked up): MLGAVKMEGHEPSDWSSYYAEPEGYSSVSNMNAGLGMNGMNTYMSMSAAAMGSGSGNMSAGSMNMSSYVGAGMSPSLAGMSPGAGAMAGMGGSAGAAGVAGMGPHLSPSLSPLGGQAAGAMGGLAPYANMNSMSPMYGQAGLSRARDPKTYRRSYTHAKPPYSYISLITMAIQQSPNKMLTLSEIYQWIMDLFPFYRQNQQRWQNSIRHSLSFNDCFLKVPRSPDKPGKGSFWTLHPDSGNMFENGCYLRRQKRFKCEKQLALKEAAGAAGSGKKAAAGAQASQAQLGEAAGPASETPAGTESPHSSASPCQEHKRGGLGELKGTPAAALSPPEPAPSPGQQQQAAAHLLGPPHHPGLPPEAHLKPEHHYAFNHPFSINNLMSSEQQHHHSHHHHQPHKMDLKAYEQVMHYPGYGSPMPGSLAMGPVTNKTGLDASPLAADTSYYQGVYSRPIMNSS

C=Cc1cccc(CCl)c1
active: [9] 38.5 µM | [16] 22.4 µM
not listed: [19]
inactive: all other assays above

COc1ccc(CO)cc1
not listed: [2] | [15]
inactive: all other assays above

C=COCCCl
active: [3] 48.5 µM
not listed: [2]
inactive: all other assays above

C=CCO
not listed: [5] | [6] | [7]
inactive: all other assays above
